About 4,700 (1.2%) of roughly 390,000 compounds were called active. Entries that show only a call come without a potency. Inconclusive results (about 4%) are left out. The sample holds actives, similar compounds and a random draw of the others, so the mix is not that of the screen. Calls follow the shape of the dose curve; as a rule, active = well fitted inhibition curve with a large enough effect; inconclusive = small, poorly fitted or top-dose-only effect, or another doubt; inactive = no such curve, though single readings can be large or run the other way.
Biological target: DNA polymerase eta (Homo sapiens) (UniProt Q9Y253)
Test: qHTS for Inhibitors of Polymerase Eta
Conditions: recombinant Pol eta, fluorescent DNA replication assay; series mostly up to 114 µM
Method in brief: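 Pol eta (10 nM) was preincubated with compounds for 15 min at room temperature, after which fluorescent replication substrate (50 nM final) was added to start the reaction. Fluorescence was read kinetically at 0 and 10 min.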
Potency is read from the fitted curve at half-maximal effect.

Chain of DNA polymerase eta (Homo sapiens) (Q9Y253 whole entry, looked up): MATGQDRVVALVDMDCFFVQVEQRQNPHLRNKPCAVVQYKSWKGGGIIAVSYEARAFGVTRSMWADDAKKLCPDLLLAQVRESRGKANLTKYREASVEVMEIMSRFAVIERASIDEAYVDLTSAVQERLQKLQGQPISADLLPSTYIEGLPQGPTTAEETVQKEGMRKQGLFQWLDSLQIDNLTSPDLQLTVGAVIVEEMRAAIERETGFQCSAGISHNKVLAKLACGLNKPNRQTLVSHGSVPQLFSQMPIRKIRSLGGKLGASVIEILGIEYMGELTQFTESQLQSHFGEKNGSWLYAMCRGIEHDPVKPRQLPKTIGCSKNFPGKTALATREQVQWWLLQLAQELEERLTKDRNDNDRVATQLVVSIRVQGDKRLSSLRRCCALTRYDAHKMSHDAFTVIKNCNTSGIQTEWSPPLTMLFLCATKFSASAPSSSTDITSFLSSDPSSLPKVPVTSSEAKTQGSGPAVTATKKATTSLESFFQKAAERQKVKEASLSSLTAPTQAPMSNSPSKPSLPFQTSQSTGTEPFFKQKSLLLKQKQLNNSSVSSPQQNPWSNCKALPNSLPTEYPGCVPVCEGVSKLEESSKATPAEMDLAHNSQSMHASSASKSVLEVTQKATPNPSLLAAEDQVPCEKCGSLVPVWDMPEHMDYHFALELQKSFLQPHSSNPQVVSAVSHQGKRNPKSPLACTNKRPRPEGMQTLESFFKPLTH

| Compound | Potency |
| --- | --- |
| CN=C1S/C(=C\c2c(OC)cc(OC)cc2OC)C(=O)N1C | inactive |
| COCCNC(=S)Nc1cc(S(=O)(=O)N2CCOCC2)ccc1N1CCCCC1 | inactive |
| Cc1cccc(C(=O)NC(=S)N2CCN(c3ccc([N+](=O)[O-])cc3)CC2)c1 | inactive |
| O=C(C1=C(O)C(=O)N(CCOCCO)C1c1ccccn1)c1cccs1 (centres undefined) | inactive |
| Cc1ccc(S(=O)(=O)c2nc(-c3cccs3)oc2N2CCCCC2)cc1 | inactive |
| CCN(CC)CCCC(C)Nc1ccnc2cc(Cl)ccc12 (centres undefined) | inactive |
| COc1ccc(CNC(=O)c2cc3c(s2)-c2ccccc2OC3)cc1 | inactive |
| O=S(=O)(NCCc1nnc2ccc(SCc3ccc(Cl)cc3Cl)nn12)c1ccccc1 | inactive |
| O=C(NCc1ccc(F)cc1)c1ccc2nc(N3CCCCC3)sc2c1 | inactive |
| CCOc1cc(C2c3c(-c4ccc(Br)cc4)n[nH]c3C(=O)N2c2ccc(Cl)cc2)ccc1O (centres undefined) | inactive |
| CC(CNC(=O)c1nnc(Cc2cccc(F)c2)o1)c1ccccc1 (centres undefined) | inactive |
| Cc1cc(C)c(C(=O)CSc2nc(C)cc(=O)[nH]2)c(C)c1 | inactive |
| CC(=O)N(C1=C(Cl)C(=O)c2ccccc2C1=O)c1ccc(C(=O)O)cc1 | 20 µM (active) |
| CCOc1ccccc1NC(=O)Cc1cccs1 | 44.7 µM (active) |
| NC1CCN(O)C1=O (centres undefined) | inactive |
| C=C1c2c(Cl)ccc(O)c2C(O)=C2C(=O)[C@]3(O)C(O)=C(C(N)=O)C(=O)[C@@H](N(C)C)[C@@H]3[C@@H](O)C12 (some centres undefined) | 35.5 µM (active) |
| Cc1c(Cl)cnc(NC(=O)COC(=O)c2ccc(S(=O)(=O)NCc3ccco3)cc2)c1Cl | inactive |
| Cc1cccc(OCCSc2nc3ccccc3n2CC(=O)N2CCCCC2)c1C | inactive |
| CCOC(=O)c1ccc(N2C(=O)c3[nH]nc(-c4ccccc4)c3C2c2ccc(C(C)C)cc2)cc1 (centres undefined) | inactive |
| Cc1ccc(C(=O)N/C(=C\c2ccco2)C(=O)N2CCSCC2)cc1C | inactive |

| Compound | Potency |
| --- | --- |
| COc1ccc(CCNc2ncnc3onc(-c4ccc(Cl)cc4)c23)c(OC)c1 | inactive |
| COCCN(Cc1ccco1)C(=O)Cn1ncc2c([nH]c3ccccc32)c1=O | inactive |
| CCc1ccc(-n2nnc(-c3nc(-c4ccccc4)no3)c2C)cc1 | inactive |
| CC(C)(C)C(=O)OCc1nc(-c2ccc(O)c(O)c2)cs1 | 14.1 µM (active) |
| Cc1cc(=O)n2[nH]c(-c3sccc3-n3c(C)ccc3C)cc2n1 | 22.4 µM (active) |
| COC(=O)c1cnn2c(C(F)(F)F)cc(-c3ccco3)nc12 | 20 µM (active) |
| CCN(CC)c1ccc(NC(=O)Cn2nc3c(cc2=O)CCCC3)c(C)c1 | inactive |
| CCc1cccc(NC(=O)CSc2nccn2C)c1 | inactive |
| C=CC1(C)CC(=O)C2(O)C(C)(O1)C(OC(C)=O)C(O)C1C(C)(C)CCC(O)C12C (centres undefined) | inactive |
| CCOC(=O)c1sc(NC(=O)CSc2nc(O)c(Cc3ccccc3)c(=O)[nH]2)nc1C | inactive |
| O=C(c1ccco1)N1CCN(C(=O)c2ccc(COc3ccc(F)cc3)o2)CC1 | inactive |
| CC1=C(C(=O)Nc2ccccc2)C(c2ccc(C)cc2)n2nc(SCc3ccccc3C)nc2N1 (centres undefined) | inactive |
| Cc1c(C(=O)NC2CCCCC2)oc2ccccc12 | inactive |
| CC(=O)c1ccc(NC(=O)CCc2nnc3ccc(NCc4ccco4)nn23)cc1 | inactive |
| CCc1cc2c(-c3ccccc3)cc(=O)oc2c2c1OCN(Cc1ccc(C)cc1)C2 | inactive |
| Cc1ccc(C)c(Cn2c(=O)n(CCC(=O)NCc3ccc4c(c3)OCO4)c(=O)c3sccc32)c1 | inactive |
| Cc1ccc2[nH]c3c(=O)n(CC(=O)NC(C)C)ncc3c2c1 | inactive |
| CN(C(=O)COC(=O)c1cc(-c2ccco2)nc2ccccc12)C1CCS(=O)(=O)C1 (centres undefined) | 6.31 µM (active) |
| Cc1ccccc1NC(=O)c1cc2c([nH]c1=O)CC(C)(C)CC2=O | inactive |
| CSc1nnc(SCc2nc3sc(C(=O)O)c(C)c3c(=O)[nH]2)s1 | 3.16 µM (active) |

| Compound | Potency |
| --- | --- |
| Cc1c(CC(=O)N2CCN(C(=O)C3COc4ccccc4O3)CC2)c(=O)oc2c(O)c(O)ccc12 (centres undefined) | 2 µM (active) |
| CCOc1ccc(NC(=O)C(C)N2C(=O)c3ccccc3C2=O)cc1 (centres undefined) | inactive |
| COc1cccc(-n2c(=O)c3c(C)c(C(=O)N(C)C)sc3n(Cc3cccc(C)c3)c2=O)c1 | inactive |
| CCOC(=O)C1CCC(CN(Cc2ccc(OC)cc2)S(=O)(=O)c2ccc(F)c(C(=O)Nc3cc(C)ccc3C)c2)CC1 (centres undefined) | inactive |
| Cc1cc(F)ccc1NC1(c2ccccc2)C(=O)c2ccccc2C1=O | inactive |
| CC(=O)Nc1ccc(NC(=O)C2CCCN(S(=O)(=O)c3ccc4c(c3)CCCC(=O)N4)C2)cc1 (centres undefined) | inactive |
| O=C1CSC(=S)N1/N=C/c1ccc(O)c([N+](=O)[O-])c1 | 6.31 µM (active) |
| CCCn1c(NCc2ccc(N(CC)CC)cc2)nc2ccccc21 | inactive |
| O=C(O)c1cccc2c1C(=O)N(C1CCCCC1)C2 | 31.6 µM (active) |
| Cc1cc(C)c2nc(SCC(=O)N(C)C3CCS(=O)(=O)C3)cc(C)c2c1 (centres undefined) | inactive |
| CCOc1ccc(NC(=O)c2cn(C3CCCCC3)c(=O)c3c2c2ccccc2n3C)cc1 | inactive |
| CCOc1cccc2sc(N3CCN(C(=O)C4CC4)CC3)nc12 | inactive |
| COc1ccc(NC(=O)CCc2nnc3n(CC(C)C)c(=O)c4ccccc4n23)cc1OC | inactive |
| Cc1ccc(NC(=O)CSc2nnc3[nH]c(=O)cc(C)n23)cc1Cl | inactive |
| Cc1cccc(NC(=O)CSc2nc(-c3ccco3)cc(C(F)(F)F)n2)c1C | inactive |
| CCOc1ccc(NC(=O)Cn2c(C)ccc(C#N)c2=O)cc1 | inactive |
| Cc1oc2ccc(O)c(CN3CCOCC3)c2c1C(=O)Nc1cccc(Cl)c1C | inactive |
| O=C(O)c1ccc(COc2c(F)c(F)cc(F)c2F)o1 | 44.7 µM (active) |
| Cc1cccc2nc(-c3ccc(Cl)s3)c(Nc3ccc4c(c3)OCCO4)n12 | inactive |
